# Assay outcomes from PubChem BioAssay.
# Casp7 inh – qHTS Assay for Allosteric/Competitive Inhibitors of Caspase-7; Potency, µM (top dose mostly 57.5 µM), without a hit: top-dose activity change, negative = inhibition, usual class: inhibitors; recombinant caspase-7, Ac-DEVD-AFC fluorescence rate; 75,000 compounds, 0.02% hits; P55210; active = well fitted inhibition curve with a large enough effect in the main read-out, with a control signal flat, not every such curve was filed as active; inconclusive = small, poorly fitted or top-dose-only effect, or a change in a side signal; also: % of control where 0% means no effect
# Pol III holo inh – qHTS Assay for Inhibitors of DNA Polymerase III Holoenzyme System. reconstituted DNA polymerase III holoenzyme replication, biochemical. Potency, µM (titrated, usually from 57.1 µM), for inactives: at the top dose activity change, negative = inhibition. 71,000 compounds, 0.25% hits; also: % is scaled to controls: 0 for no effect and ±100 for the full control effect
#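 Reconstituted *E. coli* holoenzyme (0.35 nM Pol III, 1 nM beta, 154 nM SSB, 2 nM primase) was preincubated with compound for 15 min at RT. Synthesis on 1.4 nM ssM13Gori ran 35 min, then was stopped with PicoGreen/EDTA and read as dsDNA fluorescence.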
# 15-hLO inh – qHTS Assay for Inhibitors of 15-hLO (15-human lipoxygenase). purified 15hLO-1, xylenol orange hydroperoxide absorbance. 74,000 compounds, 1.4% hits. Polyunsaturated fatty acid lipoxygenase ALOX15 (Homo sapiens), P16050. Potency, µM (top dose mostly 57.1 µM), for the others: at the top dose activity change, negative = inhibition, most hits filed as inhibitors; also: % is scaled to controls: 0 for no effect and ±100 for the full control effect; nearly all actives have a fitted effect of over 55% in size
#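 Inhibition is scored from a chromogenic endpoint. After 15 min enzyme-compound contact, arachidonic acid (50 uM final) reacts 6 min with 40 nM 15hLO-1 at room temperature, then Fe-XO reagent is added for 30 min and absorbance ratio recorded.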
# Tau filament bind – qHTS Assay for Tau Filament Binding; Microtubule-associated protein tau (Homo sapiens), P10636; recombinant tau filaments, thioflavin S fluorescence, 15 h; filaments grown with octadecylsulfate alongside compound; Potency, µM (series often up to 57.1 µM), without a hit: top-dose activity change, negative = inhibition; 71,000 compounds, 2% hits;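 also: % is scaled to controls: 0 for no effect and ±100 for the full control effect; actives lower thioflavin S fluorescence by blocking filaments or displacing dye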
# Target sequence (P10636 whole entry, looked up): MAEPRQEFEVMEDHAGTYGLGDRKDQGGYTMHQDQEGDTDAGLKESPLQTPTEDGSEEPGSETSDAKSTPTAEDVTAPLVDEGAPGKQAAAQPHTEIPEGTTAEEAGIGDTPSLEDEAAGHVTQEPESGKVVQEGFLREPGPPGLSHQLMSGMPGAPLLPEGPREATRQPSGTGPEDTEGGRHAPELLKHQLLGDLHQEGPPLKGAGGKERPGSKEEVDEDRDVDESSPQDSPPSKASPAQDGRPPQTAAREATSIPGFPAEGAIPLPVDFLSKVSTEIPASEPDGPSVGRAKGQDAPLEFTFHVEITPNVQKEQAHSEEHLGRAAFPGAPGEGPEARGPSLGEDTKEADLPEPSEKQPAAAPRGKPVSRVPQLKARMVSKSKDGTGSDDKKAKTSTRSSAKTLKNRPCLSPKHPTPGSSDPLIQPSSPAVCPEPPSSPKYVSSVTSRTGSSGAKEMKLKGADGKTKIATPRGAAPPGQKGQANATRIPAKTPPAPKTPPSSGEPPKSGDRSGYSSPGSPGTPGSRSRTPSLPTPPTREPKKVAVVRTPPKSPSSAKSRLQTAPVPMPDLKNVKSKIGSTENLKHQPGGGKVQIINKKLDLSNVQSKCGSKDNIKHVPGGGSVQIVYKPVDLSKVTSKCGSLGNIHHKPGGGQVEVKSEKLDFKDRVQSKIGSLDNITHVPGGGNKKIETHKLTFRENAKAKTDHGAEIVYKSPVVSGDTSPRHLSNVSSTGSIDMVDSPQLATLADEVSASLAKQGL
#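 Read-out: ThS fluorescence, 450 nm excitation/510 nm emission; lower signal marks blocked filament formation or displaced dye. Tau at 1 uM with 30 uM ODS, 10 uM ThS, 5 mM DTT, 100 mM NaCl, 10 mM HEPES pH 7.4; 15 h, 37 C.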
# Casp1 inh – qHTS Assay for Allosteric/Competitive Inhibitors of Caspase-1; P29466; Caspase-1 enzyme, Ac-WEHD-AFC fluorogenic rate; Potency, µM (series often up to 57.5 µM), inactives show at the highest dose activity change, negative = inhibition, actives largely listed as inhibitors; 75,000 compounds, 0.03% hits; AID 900, 2007;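 also: plate controls were vehicle for no effect and no substrate for full effect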
# The depositor's hits bear a star; u = inconclusive; x = no result given; ! = not confirmed by another sample; [ ] = dose if it differs, or a comment. This is a sample that favours compounds with a hit; in the whole collection about 3.2% have one here. Unless noted, calls follow the shape of the dose curve; as a rule, active = well fitted curve in the direction sought with a large enough effect; inconclusive = small, poorly fitted or top-dose-only effect, or another doubt; inactive = no such curve, though single readings can be large; an effect the other way counts as inactive or inconclusive. Potency is read from the fitted curve at half-maximal effect.
SMILES,Casp7 inh,Pol III holo inh,15-hLO inh,Tau filament bind,Casp1 inh
O=C(NCC1CC1)[C@H]1C[C@@H]1[C@H](NP(=O)(c1ccccc1)c1ccccc1)c1ccccc1,0.1%,-1.8%,x,2.0%,-1.4%
CCOc1cccc(C(=O)c2ccc(O)c(O)c2O)c1,-12.6%,x,12.6µM*,x,-1.8%
COC(=O)[C@H](Cc1ccccc1)NC(=O)C/C=C\[C@@H](C)[C@@H](CO)OC,0.8%[11.5 µM],x,3.5%[11.4 µM],x,2.1%[11.5 µM]
CCOC(=O)c1c(C)oc2c1c(C(c1cccnc1)N1CCN(C)CC1)c(O)c1ccccc12 (stereo unspecified),-0.5%,-3.0%,-29.8%,-0.1%,-0.2%
COc1ccc(O[C@H]2C=C[C@@H](c3ccccc3)O[C@H]2COC(=O)CC/C(C)=N\OC[C@@H](O)COCc2ccco2)cc1,-1.0%[11.5 µM],x,9.0%[11.4 µM],x,-3.2%[11.5 µM]
CCOC(=O)c1c(C)oc2c1c1c(c3ccccc32)OCN(Cc2cccnc2)C1,-17.7%,-1.5%,2µM*,47.3%,-17.0%
O=C(c1ccc(F)cc1)C1CCN(CCn2c(=O)[nH]c3ccccc3c2=O)CC1,2.7%,-7.0%,-9.7%[25.6 µM],31.6µM*!,-3.5%
Cc1ccc2c(c1)c1c3n2CCN=C3CCC1,u,-0.5%,-7.6%,12.6µM*,x
O=C(O)/C=C\C(=O)Nc1ncn[nH]1,0.2%[11.5 µM],-7.1%[11.4 µM],5.0%[11.4 µM],5.8%[11.4 µM],-1.8%[11.5 µM]
COc1ccc(-c2nc3cnc(N4CCNCC4)nc3n(-c3ccc(OC)cc3)c2=O)cc1,u,-11.9%,-2.0%,130.4%,x
Cc1cc(C)c(C)c(S(=O)(=O)NCCC(=O)O)c1C,-1.6%,x,-0.9%,x,-1.2%
COC(=O)[C@@H]1O[C@@H](c2c(OC)c(OC)c(C)c(OC)c2OC)[C@H](C)[C@@H](O)[C@@H]1C,-0.2%[11.5 µM],x,4.7%[11.4 µM],x,0.4%[11.5 µM]
C[C@@H]1CN2[C@H](c3ccc(Br)cc3)[C@H](C)CC[C@H]2C(=O)O1,0.5%[11.5 µM],x,4.9%[11.4 µM],x,2.7%[11.5 µM]
C=CCOc1ccccc1/C=c1\sc2nc(=O)c(C)nn2c1=O,-5.7%,0.6%,-19.1%,25.1µM*,-3.6%
CCc1c(C)sc(NC(=O)CC#N)c1C#N,-22.6%,-7.2%,-11.2%,12.6µM*,-9.9%
COCCCn1c(=N)c(C(=O)NCC2CCCO2)cc2c(=O)n3ccccc3nc21 (stereo unspecified),u,-9.5%,25.1µM*,44.3%,x
COc1cccc(Cn2c(=O)c(CCc3ccccc3)nc3cnc(OC)nc32)c1,-4.8%,-2.7%,-0.8%,-12.5%,-3.1%
CCCCCCCCCCCCCCCCCC(=O)NCCc1ccc(O)c(O)c1,-0.1%,x,-8.1%,x,-1.2%
CCOc1cc(N2CCOCC2)c(OCC)cc1NC(=O)c1nc2nc(C)cc(C)n2n1,0.6%,-3.0%,10.9%,25.1µM*,2.6%
Cc1ccc2c(c1)NC(=O)C(CC(=O)NCCCN1CCCC1)O2 (stereo unspecified),-1.5%,-4.8%,-9.8%,5.2%,-1.3%
C=C/C(C)=C/[C@]1(C)SC(=O)C(C)=C1O,-0.6%,-13.2%,-3.9%,-3.5%,2.6%
CCOc1ccccc1NC(=O)CC1Nc2cc(C)c(C)cc2NC1=O (stereo unspecified),-8.5%,0.8%,u,3.98µM*,-5.0%
CO/N=C(\C(=O)N[C@@H]1C(=O)N2C(C(=O)O)=C(CSc3nc(=O)c(O)nn3C)CS[C@@H]12)c1csc(N)n1,-1.8%,39.8µM*,7.2%,4.8%,-0.5%
O=C(CSc1nnc2ccccn12)c1ccc(OC(F)F)cc1OC(F)F,-0.8%,-10.4%,-42.5%,12.6µM*,-0.1%
Cn1ccc2cc3c(cc21)CCN3C(=O)Nc1cccnc1,2.0%,-20.4%,-13.0%[25.6 µM],31.6µM*,-0.4%
COC(=O)CCc1c(C)c(C(=O)c2ccco2)c2ccccn12,x,-2.1%,7.94µM*,52.3%,x
COc1cc([C@@H]2Oc3cc([C@H]4Oc5cc(O)cc(O)c5C(=O)[C@H]4O)ccc3O[C@H]2CO)ccc1O,-5.8%,-6.5%,2µM*,u,-1.2%
